Here are results for ten compounds from PubChem BioAssay AID652013 (National Center for Advancing Translational Sciences (NCATS), 2013).

Each structure is given as a SMILES string. Several values for one entry are separate records, joined by “and”; a condition that tells them apart may be missing. Identical values can stand only once. A number with no mark means an inactive call.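 The calls were made as follows: active = relative NQO1 transcription at 1 µM of 250% or more; inconclusive = relative NQO1 transcription between 200% and 250%; inactive = relative NQO1 transcription under 200%.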

A short description of this experiment: qHTS of Nrf2 Activators: Hit Validation in NQO-1 Induction Assay. To be noted: Hepa1c1c7 cells, NQO1 mRNA qPCR, 24 h; at 1 µM; hits give high values. From the text:
Many diseases have some form of oxidative stress injury and ties to inflammation, causing a host of problems for the patient. The antioxidant response element (ARE) plays an important role in alleviating the harmful effects of oxidative stress. The antioxidant response element (ARE) is a transcriptional regulatory element involved in the activation of genes coding for a number of antioxidant proteins and detoxifying enzymes. These enzymes work in concert to protect tissues from oxidative insults and chemical toxicities in human hepatocytes and immune cells. The protective effects of ARE activation are primarily triggered through Nrf2 (NF-E2-related factor) binding to and activating AREs. It is known that Nrf2 controls the production of over 250 antioxidant and detoxification proteins (Hu et al., 2006), thereby protecting tissues by increasing cellular antioxidant content and suppressing inflammatory signaling pathways. The transcription factor Nrf2 is a central link between oxidative chemicals, such as phenolic antioxidants and electrophilic compounds, and the activation of ARE. Nrf2 levels are constitutively low as a consequence of its interaction with Keap1, which targets its degradation (Zipper and Mulcahy, 2002). Electrophiles react with key cysteine residues in Keap1, releasing Nrf2 and allowing its translocation to the nucleus. Once within the nucleus, Nrf2 complexes with coactivators such as p300, and binds to the AREs to induce gene transcription of cytoprotective enzymes, resulting in the prevention of toxicity. Activation of Nrf2 protects tissues by increasing cellular antioxidant content and suppressing inflammatory signaling pathways. Identifying novel and potent Nrf2 activators by using the AREc32 cell line to detect ARE activation by small molecules will lead to the identification and development of probes to study protective pathways in multiple tissues. These specific probes are essential to study the ARE pathway, and eventually to determine whether this pathway does activate genes that could protect against a host of diseases, including cardiovascular diseases, obesity, diabetes, Alzheimer's, and Parkinson's disease. This project's aim is to identify novel and potent Nrf2 activators by using the AREc32 cell line to detect ARE activation by small molecules, which will lead to the identification and development of probes to study the ARE pathway. Compounds that were identified in the primary screen were tested in this secondary assay to assess whether a hit also activates Nrf2 transcription of the target gene NQO-1. NIH Chemical Genomics Center [NCGC] NIH Molecular Libraries Probe Centers Network [MLPCN] MLPCN Grant: DK081461 Assay Submitter (PI): Curtis Klaassen, University of Kansas Medical Center
Hepac1c7 cells were seeded into 24-well plates at a density of 30,000 cells/well in 1 mL complete media per well and cultured overnight to allow attachment. Cells were treated the next day with compounds (1 uM)or positive control for 24 h. Total RNA samples were then isolated by using RNAzol B reagent (Tel-Test, Inc., Friendswood, TX) according to the manufacturer's protocol. Total RNAs were reverse-transcribed into cDNA by High Capacity cDNA Archive Kits (Applied Biosystems, Foster City, CA) and the resulting cDNA was used for real-time PCR analysis using SYBR(R) Green PCR Master Mix in a 7900HT Fast Real-Time PCR System.
On the technique in general: qHTS replaces the single test concentration by a dilution series.
Consider `Clc1ccc2c(NCc3ccccn3)ncnc2c1`, for which the relative NQO1 transcription was 83%.

Take `CS(=O)(=O)c1nc(S(=O)(=O)c2ccc(Cl)cc2)c(N2CCOCC2)s1`: the relative NQO1 transcription is 129%.

For the compound `Cc1nc(NCc2ccco2)nc2c1C(=O)CC(C)C2` (stereo not given), the relative NQO1 transcription was 175%.

`COC(=O)c1c(NC(=O)c2ccccc2)sc(C(N)=O)c1C`: the relative NQO1 transcription is 60%.

Take `O=C(Nc1cccc2ncccc12)c1ccc(Cl)cc1`: the relative NQO1 transcription was 136%.

As for `COc1ccc(NC(=O)c2cc(-c3cccs3)on2)c(OC)c1`, the relative NQO1 transcription is 129%.

For `O=C(Nc1ncnc2sc3c(c12)CCCCC3)c1ccco1`, the relative NQO1 transcription was 163% and 137%.

As for `COc1ccc(NC(=O)c2cc(-c3ccco3)on2)c(OC)c1`, the relative NQO1 transcription was 75%.

As for `COc1ccccc1NC(=O)c1cc(Cl)nc2ccccc12`, the relative NQO1 transcription is 79%.

Turning to `O=C(Nc1ncnc2sc3c(c12)CCC3)c1ccco1`, the relative NQO1 transcription is 175%.
